Measurements published in PubChem BioAssay AID1159580 (chemical genetic matrix, 2015).
Values joined by “and” are separate entries in the source; they are usually repeats but may differ in a detail not shown here. Identical values can stand only once. Hit rate of the full screen: of about 5,500 compounds, about 2,000 (36%) were called active. Roughly 18% stayed inconclusive and do not appear here. No stated cut-off is given here; in the data, active means normalized growth mostly below about 0.91 (no sharp cut-off); inconclusive means no clear call, values can overlap the other calls; inactive means mostly above about 0.92. Some of the results follow.

Experiment: chemical genetic growth profiling, strain panel (AID 1159580);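 further: tested at 20 µM; growth read once vehicle control cultures reached saturation at 30 °C; 1 = growth at the plate median or of vehicle wells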
Conditions: S. cerevisiae deletion strains, growth OD

Measured: normalized growth

COc1cc2c(cc1OC)C1(O)C(=O)c3ccc(O)c(C(=O)O)c3OC1CO2 (configuration not stated)
inactive: locus YAL021C, strain ccr4, stronger effect = lower value 1 | locus YAL026C, strain drs2, stronger effect = lower value 0.988 | locus YAL030W, strain snc1, stronger effect = lower value 1 | locus YBL061C, strain skt5, stronger effect = lower value 0.995 | locus YBR009C, strain hhf1, stronger effect = lower value 0.998 | locus YBR021W, strain FUR4, stronger effect = lower value 1.06 | locus YBR023C, strain chs3, stronger effect = lower value 1.01 | locus YBR171W, strain sec66, stronger effect = lower value 0.996 | locus YBR229C, strain ROT2, stronger effect = lower value 1.01 | locus YBR231C, strain swc5, stronger effect = lower value 1.01 | locus YBR279W, strain paf1, stronger effect = lower value 0.985 | locus YCL011C, strain gbp2, stronger effect = lower value 0.991 | locus YCL016C, strain dcc1, stronger effect = lower value 0.98 | locus YCL029C, strain bik1, stronger effect = lower value 0.985 | locus YCL069W, strain vba3, stronger effect = lower value 1 | locus YCR088W, strain abp1, stronger effect = lower value 0.996 | locus YDL005C, strain med2, stronger effect = lower value 1.01 | locus YDL035C, strain GPR1, stronger effect = lower value 1.05 | locus YDL040C, strain nat1, stronger effect = lower value 0.998 | locus YDL074C, strain BRE1, stronger effect = lower value 1.05 | locus YDL101C, strain DUN1, stronger effect = lower value 0.991 | locus YDL185W, strain tfp1, stronger effect = lower value 0.954 | locus YDL192W, strain arf1, stronger effect = lower value 1.02 | locus YDR001C, strain nth1, stronger effect = lower value 0.987 | locus YDR069C, strain doa4, stronger effect = lower value 0.991 | locus YDR101C, strain arx1, stronger effect = lower value 1.05 | locus YDR137W, strain rgp1, stronger effect = lower value 0.973 | locus YDR159W, strain sac3, stronger effect = lower value 1 | locus YDR162C, strain NBP2, stronger effect = lower value 0.993 | locus YDR195W, strain ref2 0.955 | locus YDR297W, strain sur2, stronger effect = lower value 1 | locus YDR318W, strain mcm21, stronger effect = lower value 0.986 | locus YDR334W, strain swr1, stronger effect = lower value 0.978 | locus YDR335W, strain msn5, stronger effect = lower value 1.01 | locus YDR388W, stronger effect = lower value 0.977 | locus YDR392W, strain spt3, stronger effect = lower value 0.974 | locus YDR502C, strain sam2, stronger effect = lower value 0.983 | locus YEL003W, strain gim4, stronger effect = lower value 0.998 | locus YEL037C, strain rad23, stronger effect = lower value 0.987 | locus YEL061C, strain CIN8 (second series), stronger effect = lower value 0.989 | locus YEL061C, strain CIN8, stronger effect = lower value 0.998 | locus YER015W, strain faa2, stronger effect = lower value 0.989 | locus YER016W, strain bim1, stronger effect = lower value 0.991 | locus YER110C, stronger effect = lower value 0.979 | locus YER111C, strain swi4, stronger effect = lower value 0.98 | locus YER155C, strain BEM2 (second series), stronger effect = lower value 0.994 | locus YER155C, strain BEM2, stronger effect = lower value 0.99 | locus YER167W, strain BCK2, stronger effect = lower value 1.04 | locus YFR010W, strain ubp6, stronger effect = lower value 1 | locus YGL078C, strain dbp3, stronger effect = lower value 0.981 | locus YGL086W, strain mad1, stronger effect = lower value 1.02 | locus YGL167C, strain pmr1, stronger effect = lower value 0.998 | locus YGL173C, strain kem1, stronger effect = lower value 0.994 | locus YGL227W, strain vid30, stronger effect = lower value 0.991 | locus YGL240W, strain doc1, stronger effect = lower value 1.01 | locus YGL248W, strain PDE1, stronger effect = lower value 1.02 | locus YGL253W, strain hxk2, stronger effect = lower value 0.999 | locus YGR078C, strain PAC10, stronger effect = lower value 0.991 | locus YGR135W, strain pre9, stronger effect = lower value 0.98 | locus YGR252W, strain gcn5, stronger effect = lower value 1.09 | locus YHR013C, strain ard1, stronger effect = lower value 0.972 | locus YHR027C, strain rpn1, stronger effect = lower value 0.991 | locus YHR030C, strain SLT2, stronger effect = lower value 0.99 | locus YHR079C, strain IRE1 (second series), stronger effect = lower value 0.99 | locus YHR079C, strain IRE1, stronger effect = lower value 0.983 | locus YHR094C, strain hxt1, stronger effect = lower value 0.982 | locus YHR129C, strain ARP1, stronger effect = lower value 1 | locus YHR142W, strain chs7, stronger effect = lower value 0.98 | locus YHR200W, strain rpn10, stronger effect = lower value 0.995 | locus YIL066C, strain RNR3, stronger effect = lower value 1.02 | locus YIL073C, strain SPO22, stronger effect = lower value 0.932 | locus YIL125W, strain kgd1, stronger effect = lower value 0.985 | locus YIR030C, strain dcg1, stronger effect = lower value 0.997 | locus YJL092W, strain hpr5, stronger effect = lower value 1.02 | locus YJL095W, strain BCK1 (second series), stronger effect = lower value 0.989 | locus YJL095W, strain BCK1, stronger effect = lower value 0.99 and 0.98 | locus YJL115W, strain asf1, stronger effect = lower value 0.986 | locus YJL129C, strain trk1, stronger effect = lower value 0.972 | locus YJL134W, strain LCB3, stronger effect = lower value 0.986 | locus YJL154C, strain vps35, stronger effect = lower value 0.995 | locus YJL164C, strain tpk1, stronger effect = lower value 0.998 | locus YJL166W, strain qcr8, stronger effect = lower value 0.997 | locus YJL168C, strain set2, stronger effect = lower value 0.989 | locus YJL187C, strain SWE1 (second series), stronger effect = lower value 0.989 | locus YJL187C, strain SWE1, stronger effect = lower value 0.999 | locus YJR043C, strain POL32, stronger effect = lower value 1.08 | locus YJR066W, strain TOR1, stronger effect = lower value 0.9
